Screens from PubChem BioAssay.
Bst PK mod: alters activity of Bacillus stearothermophilus pyruvate kinase. 51,000 tested, 1.2% active. Potency, µM. purified pyruvate kinase, luminescence ATP production; ribose 5-phosphate activator present at AC10; in the data active means potency below about 11 µM; inconclusive means mostly about 12 µM to 25 µM;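 the screen sought inhibitors and activators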;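 further: scaled between full activation by ribose 5 phosphate and full inhibition by luteolin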
Luciferase inh: inhibitors of firefly luciferase; P08659; purified firefly luciferase, luminescence, 8 min; Potency, µM (series often up to 57.1 µM), for inactives: at the highest dose activity change, negative = inhibition, most hits filed as inhibitors; 72,000 tested, 2.2% active; active means well fitted inhibition curve with a large enough effect; inconclusive means small, poorly fitted or top-dose-only effect; further: on the % scale 0 is the no-effect control and ±100 the full control effect; nearly all actives have a fitted effect of over 40% in size
Target sequence (P08659 whole entry, looked up): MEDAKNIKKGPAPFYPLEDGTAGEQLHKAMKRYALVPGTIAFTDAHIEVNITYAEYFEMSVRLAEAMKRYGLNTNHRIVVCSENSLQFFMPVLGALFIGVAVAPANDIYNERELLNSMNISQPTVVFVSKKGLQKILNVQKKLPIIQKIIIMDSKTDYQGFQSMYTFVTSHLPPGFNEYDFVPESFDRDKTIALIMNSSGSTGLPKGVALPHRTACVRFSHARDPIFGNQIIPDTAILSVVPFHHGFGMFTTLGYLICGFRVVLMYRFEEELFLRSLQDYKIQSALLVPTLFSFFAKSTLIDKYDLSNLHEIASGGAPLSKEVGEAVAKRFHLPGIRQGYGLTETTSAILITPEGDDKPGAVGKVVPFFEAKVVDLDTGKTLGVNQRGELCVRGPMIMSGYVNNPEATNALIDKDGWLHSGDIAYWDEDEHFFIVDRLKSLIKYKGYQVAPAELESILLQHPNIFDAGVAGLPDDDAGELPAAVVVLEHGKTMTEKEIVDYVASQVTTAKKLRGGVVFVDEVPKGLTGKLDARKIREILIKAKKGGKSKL
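Luminescence read-out after 8 min at room temperature; enzyme reaction used luciferin plus 10 uM ATP (linear range) in imidazole buffer pH 7.2 with KCl, MgCl2, Tween 20 and BSA. Each sample was run as a titration.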
GBA activity: modulators of human glucocerebrosidase | AID 360 | Potency, µM | purified enzyme, resorufin glucoside fluorescence (screen aimed at inhibitors), 20 min | 48,000 tested, 1.1% active | P04062; in the data active means potency below about 15 µM; inconclusive means mostly about 16 µM to 33 µM;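 further: the screen sought inhibitors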
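Normal human glucocerebrosidase (0.2 nM final) was assayed with resorufin β-D-glucopyranoside (30 uM final) in 50mM citric acid/KH2PO4, 10mM sodium taurocholate, 0.01% tween-20, pH 5.9. Compounds were titrated; fluorescence (Ex 548, Em 600) read after 20 min at RT.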
* hit, by the source's call; i = inactive; ? = inconclusive; . = no result shown; [ ] = dose if it differs, or a comment. Sampled rows, rich in hits. Any-hit rate of the full collection: about 3.2%. Potency means the concentration at half of the fitted maximal effect.

SMILES	Bst PK mod	Luciferase inh	GBA activity
FC(F)(F)c1ccccc1-c1cncnc1NCc1cccnc1	.	-2%[2.29 µM]	.
COc1ccc(Cl)cc1C(=O)Nc1ccc2c(c1)OCO2	i	13µM*	?
CN(C)S(=O)(=O)N1CCC(c2ccc(F)cc2)C(COc2ccc3c(c2)OCO3)C1 (stereo not given)	>57	0%	>77
COc1ccccc1NC(=O)Cn1nnc(-c2ccccc2NC(=O)c2ccco2)n1	>57	-1%	>77
Cc1nc2cnc(OCc3ccccc3)nc2n(C)c1=O	.	1%[11.4 µM]	.
C[C@@H]1C=CCC(=O)OC[C@H](C)C(=O)OC[C@H]2O[C@H]1C=C[C@H]2O	.	-1%[11.4 µM]	.
OC[C@@H]1O[C@@H](n2cnc3c(NC4CCCCC4)ncnc32)[C@@H](O)[C@H]1O	.	-13%	.
Cc1ccc(O)c(NC(=O)c2cccc(S(=O)(=O)N3CCCCC3)c2)c1	>57	0%	>77
CCOC(=O)c1ccc(NC(=O)c2ccc3c(c2)OCO3)cc1	>57	-14%	>77
NC1=C(O)C(=O)[C@H](c2c[nH]c3ccc(OCc4ccccc4)cc23)O1	.	0%[11.4 µM]	.
Cc1ccc(-c2nc3ccccc3[nH]2)cc1NC(=O)c1ccco1	i	20µM*	>77
CCOC(=O)c1ccc(N)cc1	.	2%[25.5 µM]	.
CCOc1cc(C(=O)Nc2ccc(S(=O)(=O)Nc3cc(C)on3)cc2)cc(OCC)c1OCC	>57	1%	>77
O=C(O)C1CCC(CNc2c(NC3CCCCC3)c(=O)c2=O)CC1 (stereo not given)	.	2%	.
Cc1c(NC(=O)CN2c3cccc4cccc(c34)S2(=O)=O)c(=O)n(-c2ccccc2)n1C	11*	-1%	>77
Nc1n[nH]c(-c2ccc(F)cc2)n1	.	1%	>77
Cn1c(-c2ccc(N)cc2)nc2ccccc21	.	?	>77
O=c1c2ccccc2nc2sc3ccccc3n12	6.8*	-14%	>77
Nn1c(Nc2ccccc2)nc2ccccc21	.	13µM*	.
Cn1c(CNc2ccc(Cl)cc2)nc2ccccc21	i	13µM*	>77
C=CC(C)(C)c1[nH]c2ccccc2c1C1=C(O)C(=O)C(c2c[nH]c3c(CC=C(C)C)cccc23)=C(O)C1=O	.	-1%	.
O=C(NCCC[N+]1=CC=N[C@H]1c1ccccc1)N1CCCc2nc(-c3ccc(Br)cc3)ccc21	.	1%[11.4 µM]	.
COCCn1nnnc1C(c1ccc(OC)c(OC)c1)N1CCN(c2nc3ccccc3s2)CC1 (stereo not given)	>57	1%	6*
COc1cc(-c2nnc(-c3cccs3)o2)cc(OC)c1OC	>57	-3%	>77
CN(Cc1ccco1)c1ncncc1-c1ccccc1Cl	.	0%[2.29 µM]	.
SMILES	Bst PK mod	Luciferase inh	GBA activity
O=C(Nc1cccc2cccnc12)c1cccnc1	9.7*	-1%	>77
O=C(CSc1ccc(Cl)cc1)N1CCOCC1	>57	-1%	>77
O=C(Nc1ccc(CN2CCOCC2)cc1)c1cc2ccccn2n1	.	4µM*	.
O=C1c2c(O)cc(O)cc2O[C@@H](c2ccc(O)c(O)c2)[C@H]1O	.	4%	.
NC(=O)c1ccsc1NC(=O)COc1ccccc1	i	20µM*	>77
CCOC(=O)CSc1nnc(-c2ccc(Cl)cc2Cl)o1	.	13µM*	>77
CN(C)CCCO[C@H]1[C@@H]2OC(C)(C)O[C@@H]2O[C@@H]1[C@H](O)CO	.	5%[25.5 µM]	.
CN1CCN(C(=O)c2cc(-c3ccc(O)cc3)on2)CC1	.	-8%	.
Cc1cc(C(=O)Nc2nc3c(s2)CCCC3)no1	i	25µM*	>77
CC1(C)Cc2c(sc(NC(=O)c3ccco3)c2C#N)CO1	?	7.9µM*	>77
c1ccc2c(c1)NC1(CCCC1)n1c-2nc2ccccc21	i	25µM*	.
COC(=O)c1ccc(CSc2nc3ccccc3o2)cc1	i	16µM*	.
COCC(=O)N1CCC2(CC1)CCN(c1ccccc1)CC2	.	0%[11.4 µM]	.
O=C(Nc1cccc(F)c1)N1CC2(CCN(S(=O)(=O)c3ccccc3)CC2)C1	.	1%[11.4 µM]	.
COc1ccc(CNc2ccnc(-c3ccc4c(c3)OCO4)n2)c(OC)c1	.	4%[2.29 µM]	.
CSc1cccc(NC(=O)c2ccco2)c1	.	-14%	.
CCNc1ncc2nc(-c3ccc(OC)cc3)c(=O)n(Cc3ccc(F)cc3)c2n1	.	1%[11.4 µM]	.
COc1cc(C(=O)Nc2ccc3c(c2)OCCO3)c(-n2cnnn2)cc1OC	>57	3%	>77
O=C(Cn1nnc(-c2ccc(CN3CCOCC3)cc2)n1)N1CCCc2ccccc21	5.6*	-1%	>77
O=C(c1csnn1)N1CCC2(CCN(Cc3cc(C(F)(F)F)cc(C(F)(F)F)c3)CC2)CC1	.	-1%[11.4 µM]	.
CO[C@]1(C2=NCCN2)COc2ccccc2O1	.	0%	.
COc1ccc(NC(=O)c2cc(-c3ccc(C)o3)nc3ccccc23)cc1OC	3.7*	2.5µM*	>77
O=C(c1cnccn1)N1CCC2(CC1)CCN(c1ccncc1)CC2	.	1%[11.4 µM]	.
COc1cccc(Nc2ncc3nc(C)c(=O)n(-c4ccccc4)c3n2)c1	.	-1%[11.4 µM]	.
O=C(COc1ccc(S(=O)(=O)N2CCCC2)cc1Cl)Nc1ccc2c(c1)OCO2	>57	2%	>77
SMILES	Bst PK mod	Luciferase inh	GBA activity
Cc1ccc2[nH]c3c(c2c1)CCC3=O	>57	-2%	>77
CCn1nnc(NC(=O)c2ccc(-c3ccc(Cl)cc3)o2)n1	6.5*	-18%	?
O=C(CN1C(=O)COc2ccc(Cl)cc21)Nc1ccc2c(c1)OCCO2	3.6*	-2%	>77
CN1CCN(c2ncc3nc(-c4ccc(Cl)cc4)c(=O)n(C)c3n2)CC1	.	-6%[11.4 µM]	.
Cc1cc2c(C)nc(-c3ccccc3)nc2o1	>57	1%	>77
O=S(=O)(c1ccc(F)c2ccccc12)N1CCCCC1	2.9*	1%	>77
CCOc1ncccc1C(=O)Oc1ccc2c(c1)OCO2	>57	1%	i
CN(C)C(=O)c1ccc(-c2nc(Nc3ccncc3)c3ccccc3n2)cc1	.	-10%[2.29 µM]	.
CCCCn1c(=N)n(CC(O)COc2ccccc2)c2ccccc21 (stereo not given)	>57	0%	?
Clc1ccccc1OCc1nc(-c2ccncc2)no1	.	?	>77
O=C(Cn1nnc(-c2ccc3c(c2)OCO3)n1)N1CCOCC1	>57	1%	>77
CCOC(=O)Cc1nc2ccccc2[nH]1	>57	-1%	>77
CN(C)c1nc(N)nc(Nc2ccccc2C#N)n1	.	-2%	.
CCc1cc2c(nc1CC)CCN(CC/C(C)=N/O[C@@H](C)c1cn([C@@H]3COC[C@@H]3O)nn1)C2	.	0%[11.4 µM]	.
Cn1c(=O)c(-c2ccccc2)nc2cnc(Oc3ccccc3)nc21	.	1%[11.4 µM]	.
